# Measured values reported in the supplement of paper PMC8183993.
# Several values for one entry are separate records, joined by “and”; a condition that tells them apart may be missing. Equal entries are not always repeated. Structures can show the parent of a compound that is named as a salt. ± gives the standard deviation of the averaged measurements. Whole data set: some 3,200 compounds, median “nuclei count (viability) relative to DMSO” near 99, cut for the lowest 2% near 16. Only a selection was taken, and the lowest values are over-represented in it overall.
# System: U2OS
# Test: nuclei count (viability) relative to DMSO (% of DMSO); higher = more viable cells
# Conditions: 10 µM; 24 h
# Protocol: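 Primary image-based screen in U2OS cells: compounds at 10 uM for 24 h, then a 1 h o-propargyl-puromycin (OPP) pulse, click labelling, and high-throughput microscopy. Mean cytoplasmic OPP intensity and nuclei count were normalised to DMSO wells within each plate (DMSO = 100) and averaged over triplicate plates.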
row,Compound,nuclei count
1,COC[C@H](NC(=O)c1cnc(C)s1)C(=O)N[C@@H](COC)C(=O)N[C@@H](Cc1ccccc1)C(=O)[C@@]1(C)CO1 [Oprozomib (ONX 0912)],11.1
2,COC(=O)[C@H](Cc1ccccc1)NC(=O)[C@@H](N)CC(=O)O [Aspartame],108
3,O=C(CCc1ccc(O)cc1)c1c(O)cc(O)cc1O[C@@H]1O[C@H](CO)[C@@H](O)[C@H](O)[C@H]1O [Phlorizin (Phloridzin)],82.5
4,Oc1cc2c(c(Cl)c1O)CCNCC2c1ccccc1 (stereo not drawn),91.2
5,O=C1CCc2c(ccc3ccccc23)O1 [Splitomicin],104 ± 5.1
6,CC(NC(=O)C(Cc1ccccc1)NC(=O)OCc1ccccc1)C(=O)CF (stereo not drawn),95
7,CCCC[C@@H](C=O)NC(=O)[C@H](CC(C)C)NC(=O)OCc1ccccc1 [Calpeptin],102 ± 1.9
8,CC(C)C[C@@H](C=O)NC(=O)[C@H](CC(C)C)NC(=O)[C@H](CC(C)C)NC(=O)OCc1ccccc1,10.9 and 7.59
9,CC1C(=O)OC2C(O)C34C5CC(C(C)(C)C)C36C(OC(=O)C6O)OC4(C(=O)O5)C12O (stereo not drawn) [Ginkgolide B],95
10,NCCCCCc1c[nH]cn1 [Impentamine dihydrobromide],90.5
11,CN(Cc1ccccc1)C(=O)[C@H](Cc1ccc2ccccc2c1)NC(=O)[C@@H]1CCCN1C(=O)Nc1ccccc1[N+](=O)[O-],100
12,OC(c1cc(C(F)(F)F)nc2c(C(F)(F)F)cccc12)C1CCCCN1 (stereo not drawn) [Mefloquine hydrochloride],10.7
13,Oc1ccc(OC2CCCCO2)cc1 (stereo not drawn) [Deoxyarbutin],91.1
14,COC(=O)[C@@H]1CC2=CC(=O)CC[C@]2(C)[C@@]23O[C@@H]2C[C@@]2(C)[C@@H](CC[C@@]24CCC(=O)O4)[C@H]13 [Eplerenone],104 ± 3.6
15,Cc1cc(Nc2ncc(Cl)c(Nc3ccccc3S(=O)(=O)C(C)C)n2)c(OC(C)C)cc1C1CCNCC1 [Ceritinib (LDK378)],14.7
16,CC(C)Oc1cc(Nc2nc(N[C@@H](C)c3ccc(F)cn3)ncc2Cl)n[nH]1,52.7
17,Cc1cccc(C)c1NC(=O)C[N+](C)(C)C,106
18,CCn1nnc2c(N3CCOCC3)nc(-c3ccc(NC(=O)Nc4ccc(C(=O)N5CCN(C)CC5)cc4)cc3)nc21,77.7
19,CC(C)c1ccc(Cn2ccc3c4c(N)nc(NC5CC5)nc4ccc32)cc1,29.3
20,Cc1c(NC(=O)N2CCOCC2)ccc2c1c1ccccc1n2C(C)C,94.6
21,CC(C)C[C@H](NC(=O)CNC(=O)c1cc(Cl)ccc1Cl)B1OC(=O)C(CC(=O)O)(CC(=O)O)O1,11.6
22,CC(C)C[C@H](NC(=O)CNC(=O)c1cc(Cl)ccc1Cl)B(O)O,9.55
23,CC(C)C[C@H](NC(=O)[C@H](CCC(=O)O)NC(=O)CNC(=O)c1ccc(/C=C/C(=O)O)cc1)C(N)=O,97.5
24,N=C(N)c1ccc(N2CCN(C3CCN(CC(=O)O)CC3)CC2)cc1,104
25,CCCC(=O)[O-].[Na+] [Sodium butyrate],89.2
26,CC1=C(/C=C/C(C)=C/C=C/C(C)=C/C(=O)O)C(C)(C)CCC1O (stereo not drawn) [4-Hydroxyretinoic acid],101

row,Compound,nuclei count
1,NC(C(=O)O)c1ccc(C(=O)O)c(C(=O)O)c1 (racemic),102
2,COc1cccc(-c2cc(NCc3ccc4c(c3)OCO4)nc(N)n2)c1,19.1
3,CC(C)[C@H]1c2ccc(F)cc2CC[C@@]1(CCN(C)CCCc1nc2ccccc2[nH]1)OC(=O)C1CC1 [NNC 55-0396 dihydrochloride],10.5
4,COCC(=O)O[C@]1(CCN(C)CCCc2nc3ccccc3[nH]2)CCc2cc(F)ccc2[C@@H]1C(C)C [Mibefradil dihydrochloride],81.7
5,CC(C)c1ccc(NC(=O)Cn2cnc3c2c(=O)n(C)c(=O)n3C)cc1,103
6,COc1cc2c(NC3CCN(C(C)C)CC3)nc(N3CCC(F)(F)CC3)nc2cc1OCCCN1CCCC1,50.6
7,C[C@@H]1CN(CCCn2c3ccccc3c3ccccc32)C[C@H](C)N1 [Rimcazole dihydrochloride],80
8,CCN(CC)CCCC(C)Nc1ccnc2cc(Cl)ccc12 (stereo not drawn) [Chloroquine diphosphate],103
9,CCN(CCO)CCCC(C)Nc1ccnc2cc(Cl)ccc12 (stereo not drawn) [Hydroxychloroquine sulfate],96.1
10,CCN(CCO)CCCC(C)Nc1ccnc2cc(Cl)ccc12 (stereo not drawn) [Hydroxychloroquine],85.7
11,CCN(CC)CCCC(C)Nc1c2ccc(Cl)cc2nc2ccc(OC)cc12 (stereo not drawn) [Quinacrine dihydrochloride dihydrate],12.9
12,CCN(CC)CCCC(C)Nc1ccnc2cc(Cl)ccc12 (stereo not drawn) [Chloroquine],96.6
13,CC1=CC(=O)C(C(C)C)=CC1=O [Thymoquinone],103
14,COc1ccc(CCN(C)CCCOc2ccc(S(=O)(=O)c3c(C(C)C)n(C)c4ccccc34)cc2)cc1OC,47.5
15,C1CCC(C(CC2CCCCN2)C2CCCCC2)CC1 (stereo not drawn) [Perhexiline maleate],5.66
16,COc1cc(-c2cn(C)c(=O)c3cnccc23)c(OC)cc1CN(C)C,110
17,Cc1ccc(-n2nc(C(C)(C)C)cc2NC(=O)Nc2ccc(OCCN3CCOCC3)c3ccccc23)cc1 [BIRB 796 (Doramapimod)],94.7
18,COc1ccc(NC(=O)c2ccc(-c3ccc(-c4noc(C)n4)cc3C)cc2)cc1OCCN(C)C,100
19,C[n+]1cc2c3c(ccc2c2ccc4cc5c(cc4c21)OCO5)OCO3 [Sanguinarine chloride],12
20,COc1ccc2cc3[n+](cc2c1OC)CCc1cc2c(cc1-3)OCO2 [Berberine HCl],98.6
21,Cc1[nH]c2ccccc2c1C(Nc1ccccn1)c1ccc(Cl)cc1 (stereo not drawn),93.9
22,CC[N+](C)(CC)CC(=O)Nc1c(C)cccc1C [N-Methyllidocaine iodide],98.4
23,CC1=C(C(=O)OCCN(Cc2ccccc2)c2ccccc2)C(c2cccc([N+](=O)[O-])c2)C(P2(=O)OCC(C)(C)CO2)=C(C)N1 (stereo not drawn) [Efonidipine hydrochloride monoethanolate],99.9
24,COc1cc(NC(C)CCCN)c2ncccc2c1 (stereo not drawn) [Primaquine diphosphate],15.7
25,CCC(C)N(C)C(=O)c1cc2ccccc2c(-c2ccccc2Cl)n1 (stereo not drawn),106
26,COC(=O)c1c(-c2cc(OC)c(OC)c(OC)c2)c2ccnc(OCc3ncccn3)c2c(=O)n1Cc1ccnc(C)c1 [T 0156 hydrochloride],107

row,Compound,nuclei count
1,COc1cc2c(Nc3ccc(NC(=O)c4ccccc4)cc3)ncnc2cc1OCCCN1CCOCC1,49.8 and 53.3
2,COc1cc2nccc(Oc3ccc(NC(=O)C4(C(=O)Nc5ccc(F)cc5)CC4)cc3)c2cc1OC [XL-184 free base (Cabozantinib)],51.5
3,COc1cc2c(Oc3ccc(NC(=O)C4(C(=O)Nc5ccc(F)cc5)CC4)cc3F)ccnc2cc1OCCCN1CCOCC1,12
4,COc1cc2nccc(Oc3ccc(NC(=O)C4(C(=O)Nc5ccc(F)cc5)CC4)cc3)c2cc1OC [Cabozantinib malate],59
5,O=C1c2c(O)cc(O)cc2OC(c2ccc(O)c(O)c2)C1O (stereo not drawn) [Taxifolin (Dihydroquercetin)],90.7
6,O=C(O)c1ccc(O)c2ncccc12,99.5
7,COc1ccc([C@@H]2CNC(=O)C2)cc1OC1CCCC1 [(R)-(-)-Rolipram],96.2
8,CC[N+](CC)(CC)CC(=O)Nc1c(C)cccc1C [QX 314 bromide],97.5
9,CC[N+](CC)(CC)CC(=O)Nc1c(C)cccc1C [QX 314 chloride],104
10,CC[N+](CC)(CC)CC(=O)Nc1c(C)cccc1C [QX-314 bromide],104
11,CN(C)CCN(Cc1ccc(Cl)cc1)c1ccccn1 [Chloropyramine hydrochloride],105
12,CCCCCCCCCCCCCCCC[N+](C)(C)CCN(Cc1ccc(OC)cc1)c1ncccn1 [Thonzonium bromide],12.1
13,COc1ccc(CN(CCN(C)C)c2ccccn2)cc1 [Mepyramine maleate],104
14,COc1ccc(CN(CCN(C)C)c2ccccn2)cc1 [Pyrilamine maleate],102
15,CC(=O)O[C@@H]1C[C@H]2C(C)(C)C(=O)C=C[C@]2(C)[C@H]2CC[C@@]3(C)[C@H](c4ccoc4)OC(=O)[C@H]4O[C@]43[C@@]21C [Gedunin],85.6
16,COC1CCC(C(=O)c2ccc3nc4c(cc3c2)CCCO4)CC1 (stereo not drawn),96.5
17,CCn1cc(-c2cccc(C(F)(F)F)c2)c2sc(C(=N)NC3CCS(=O)(=O)CC3)cc2c1=O,91.5
18,Cc1ccc(C(=O)N(CCCN)[C@@H](c2nc3cc(Cl)ccc3c(=O)n2Cc2ccccc2)C(C)C)cc1,9.23
19,Cc1ccc(C(=O)N(CCCN)[C@@H](c2oc3cc(Cl)ccc3c(=O)c2Cc2ccccc2)C(C)C)cc1,20.5
20,Fc1ccc(-c2nc3n(c2-c2ccncc2)CCS3)cc1,103
21,C[C@H]1C[C@H]2[C@@H]3CCC4=CC(=O)C=C[C@]4(C)[C@H]3C(=O)C[C@]2(C)[C@@]1(O)C(=O)CO [Betapar (Meprednisone)],107
22,"C[C@H](CC[C@@H]1OC1(C)C)[C@H]1CC[C@H]2[C@@H]3CC=C4C[C@@H](O)CC[C@]4(C)[C@H]3CC[C@]12C [24(S),25-Epoxycholesterol]",107
23,Cc1c(NC(=O)OC[C@@H]2COCCN2)cn2ncnc(Nc3ccc4c(cnn4Cc4cccc(F)c4)c3)c12,100
24,CC1(C)C(=O)NC2=C1C(=O)C(=O)c1ccccc12,40.5 and 19.2
25,COc1ccc(NS(=O)(=O)c2sc3ccc(Cl)cc3c2C)cc1N1CCNCC1,98.3
26,O=C(Nc1ccccc1)C12CC1C(=NO)c1ccccc1O2 (stereo not drawn),99.8
